Hits are enriched below; roughly 14% of the tested compounds scored in any of these assays.
Giardia FBPA inh: qHTS Assay for Inhibitors of Fructose-1,6-bisphosphate Aldolase from Giardia Lamblia | A8B2U2 | purified Giardia FBPA | Potency, µM (top dose mostly 59.6 µM), without a hit: top-dose activity, negative = inhibition, usual class: inhibitors | 290,000 compounds, 0.71% hits | AID 2451, 2010; note: potency is the fitted concentration of half-maximal effect; % is set by controls: 0 for no effect and ±100 for the full control effect; nearly all actives have a fitted effect of over 55% in size
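40 nM FBPA preincubated 10 min at RT with compound (up to 57.5 uM final), then substrate plus GAPDH/TPI/NAD/arsenate coupling and diaphorase/resazurin added. Fluorescence read after 20 min at RT, 525/598 nm.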
LmPK inh: qHTS Assay for Inhibitors of Leishmania Mexicana Pyruvate Kinase (LmPK); 290,000 compounds, 0.37% hits; AID 1721, 2009; Potency, µM (titrated, usually from 57.5 µM), without a hit: at the top dose activity change, negative = inhibition, hits mostly inhibitors; Q27686; purified LmPK, Kinase-Glo ATP luminescence, 1 h; note: potency is the fitted concentration of half-maximal effect; % is set by controls: 0 for no effect and ±100 for the full control effect
Target sequence (Q27686 whole entry, looked up): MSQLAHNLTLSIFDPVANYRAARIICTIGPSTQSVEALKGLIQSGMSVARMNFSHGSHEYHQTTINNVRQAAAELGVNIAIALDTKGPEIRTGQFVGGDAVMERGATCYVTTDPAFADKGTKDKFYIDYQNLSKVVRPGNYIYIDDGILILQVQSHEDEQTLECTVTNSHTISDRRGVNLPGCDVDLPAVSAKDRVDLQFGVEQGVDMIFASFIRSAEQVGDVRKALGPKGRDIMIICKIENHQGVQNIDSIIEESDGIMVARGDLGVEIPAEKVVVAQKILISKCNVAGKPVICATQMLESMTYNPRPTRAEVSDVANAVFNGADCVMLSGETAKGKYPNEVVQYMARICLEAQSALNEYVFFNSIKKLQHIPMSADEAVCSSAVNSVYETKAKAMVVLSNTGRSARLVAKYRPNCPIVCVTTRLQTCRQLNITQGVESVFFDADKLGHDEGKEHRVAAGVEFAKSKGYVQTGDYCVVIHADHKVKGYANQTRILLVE
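qHTS format; LmPK 0.1 nM; substrates PEP 0.5 mM and ADP 0.1 mM. One-hour room-temperature incubation, then coupled luciferase luminescence; 0.5 nM enzyme wells mark activation.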
Shiga toxin inh: A qHTS for Small Molecule Inhibitors of Shiga Toxin. Vero cells, Shiga toxin protein synthesis inhibition reporter. inhibition, % at 38.7 µM. 290,000 compounds, 9.2% hits; in the data active = inhibition mostly above about 28%, no sharp cut-off; inactive = mostly below about 43%; note: 0% is about no effect
NS1 function inh: qHTS Assay for Inhibitors of Influenza NS1 Protein Function; AID 2326, 2010; Potency, µM (top dose mostly 46.1 µM), for the others: at the highest dose activity, positive = more growth; 270,000 compounds, 0.4% hits; calls by dose curve; note: potency is the fitted concentration of half-maximal effect; actives are rising curves; nearly all actives have a fitted effect of over 50% in size
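Compounds were scored for reversing the slow growth caused by influenza A NS1 in S. cerevisiae, measured by optical density at 600 nm. Assay medium contained 2% galactose at pH 6.0; NS1-free yeast of the same strain were the positive control.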
Cycloheximide cs: Cycloheximide Counterscreen for Small Molecule Inhibitors of Shiga Toxin; cell reporter, cycloheximide protein synthesis inhibition counterscreen; max response, %; 300,000 compounds, 12% hits; in the data active = max response mostly above about 13%, no sharp cut-off; inactive = mostly below about 14%; note: read at 38.3 µM for the half of the compounds with a filed dose; 0% is about no effect
An asterisk follows results filed as active; ? = inconclusive; · = no result shown; ! = not active in a repeat; [ ] = dose if it differs, or a comment. Unless noted, calls come from the whole dose curve; as a rule, active = well fitted curve in the direction sought with a large enough effect; inconclusive = small, poorly fitted or top-dose-only effect, or another doubt; inactive = no such curve, though single readings can be large; an effect the other way counts as inactive or inconclusive.

SMILES	Giardia FBPA inh	LmPK inh	Shiga toxin inh	NS1 function inh	Cycloheximide cs
COc1cc(NC(=O)/C=C/c2ccccc2)c(C(=O)O)cc1OC	-6%	2%	10	-1%	0
CNC(=O)/C(C#N)=C/c1ccc(-c2nc3ccccc3s2)o1	-3%	-3%	55*	-1%	43*
CN(C)c1ccc(/C=N/NC(=O)c2sccc2-n2cccc2)cc1	-4%	14%	98*	·	39*
Cc1cc(C(=O)CN2CCCC(C)C2)c(C)n1-c1ccc(F)cc1 (centres undefined)	2%	-3%	53*	8%	50*
O=C(CC(=O)NC1CCCCC1)N/N=C/c1ccccc1[N+](=O)[O-]	3%	3%	47*	9%	29*
COC(=O)N1C/C=C\C(c2ccc(OC)cc2)N(Cc2ccc(F)cc2)C(=O)C1 (centres undefined)	-1%	8%	-11	4%	0
CC(C)c1ccc(/C=C2\SC(=O)N(CC(=O)NC3CCS(=O)(=O)C3)C2=O)cc1 (centres undefined)	·	-3%	76*	14%	36*
O=C(CCC(=O)Nc1ccc(Cl)cc1Cl)N/N=C/c1ccc([N+](=O)[O-])o1	?	5%	38*	·	2
CCc1cc(C(=O)COc2ccc(F)cc2)c(O)cc1O	3%	1%	40*	-48%	20*
COc1ccc(NC(=O)Nc2cccnc2)cc1	-2%	-18%	44*	·	23*
COc1cc(CNc2ccc3[nH]c(=O)[nH]c3c2)ccc1OCc1ccc(F)cc1	-4%	0%	36*	18%	31*
O=C(O)c1ccc2nc(-c3ccccc3)sc2c1	25%	?	23	-23%	20
O=C(/C=C/c1cccc(Oc2ccccc2)c1)N1CCOCC1	9%	1%	86*	0%	34*
Cc1ccc(OCCOCCn2cnc3ccccc3c2=O)cc1C	-3%	1%	-2	-1%	-3
Cc1c(O)ccc2c1OCO2	-5%[12.9 µM]	·	·	·	·
CC1S/C(=N/N=C2CCC(C(C)(C)C)CC2)NC1=O (centres undefined)	6%	-1%	25	-3%	26*
CN(C(=S)Nc1ccc(SC(F)F)cc1)c1ccc(O)cc1	?	4%	18	-19%	24*
Cn1c2ccccc2c(=O)c2cc(C#Cc3ccsc3)ccc21	-16%	-9%	17	24%	9.3*
C#CCSc1nnc(-c2ccc(C)cc2)o1	2%	-2%	73*	-6%	39*
O=C(Nc1cccc(-c2csc(Nc3ccccc3)n2)c1)c1cc([N+](=O)[O-])cc(C(F)(F)F)c1	-2%	0%	27*	23%	18*
CCC(C)N1C(=O)N(c2cccc(Cl)c2)C(C)(O)CC1(C)C (centres undefined)	6%	-1%	19	-3%	-6
CCC1=C2CC[C@H]3C(=O)N(CC)C(=O)[C@H]3[C@H]2[C@@]2(Cc3ccccc3)C(=NCC3CC3)OC(=O)N2C1=O	0%	·	·	·	·
COc1ccc(C2/C=C\CN(C(=O)Nc3ccccc3-c3ccccc3)CC(=O)N2Cc2ccc(F)cc2)cc1 (centres undefined)	-2%	2%	152*!	?	62*!
O=C1CCCc2nc(N3CCc4ccccc43)ncc21	8%	?	94*	-12%	38*
COc1ccccc1NC(=O)C1CCN(S(=O)(=O)c2ccc3c(c2)NC(=O)C(C)S3)CC1 (centres undefined)	·	4%	-4	17%	4
SMILES	Giardia FBPA inh	LmPK inh	Shiga toxin inh	NS1 function inh	Cycloheximide cs
Cn1c(N/N=C/c2cc3ccccc3nc2Cl)nc2ccccc21	-20%	-4%	78*	-24%	31
CCOc1cccc(C(=O)NC(=S)Nc2cccc(NC(=O)c3ccccc3Cl)c2)c1	-2%	2%	24	17%	14*
Cc1cccc(C(=O)Nc2sc(-c3ccccc3)cc2C(=O)O)c1	-1%	0%	127*	-35%	46*
Cc1nc(COC(=O)c2ccc(S(=O)(=O)N3CCCC3)cc2)cs1	8%	2%	20	-17%	6
O=C(CSc1ncnc2ccccc12)Nc1ccc2c(c1)OCCO2	-2%	3%	63	·	31*
COc1cc(CNc2ccc3[nH]c(=O)[nH]c3c2)ccc1OCc1ccccc1F	-1%	2%	37*	7%	19*
CC(C)c1ccc(CN(C(=O)c2cc3ccccc3oc2=O)C2CCS(=O)(=O)C2)cc1 (centres undefined)	0%	4%	-1	-2%	15
O=C1[C@H]2[C@H]3[C@H](O)[C@H](O)C/C(=N/OCc4ccccc4)[C@@H]3CC[C@@H]2C(=O)N1c1cccc(Oc2ccccc2)c1	3%[12.9 µM]	·	·	·	·
COc1ccc(C(=O)O/N=C(\N)c2ccc(Cl)cc2)cc1	-1%	-13%	88*	-52%	37*
COc1cccc([C@@H]2Oc3ccc(Br)cc3C(=O)[C@H]2OC(=O)NCc2ccco2)c1	1%	·	·	·	·
COc1ccccc1-n1nnnc1SCc1ccccc1	-14%	9%	5	-37%	-2
Cc1nn(C)c(=O)n1-c1ccc(OCc2ccccc2)cc1	7%	14µM*	89*	-8%	44*
C#CCSc1nnc(-c2ccc(O)cc2)o1	7%	-12%	62*	·	53*
O=C(CCCc1ccccc1)NCCC1=CCCCC1	-2%	0%	20	-9%	27*
COc1ccc(S(=O)(=O)N2CCN(C)CC2)cc1C(=O)Nc1ccccc1	5%	1%	-5	12%	-2
Cc1ccc(S(=O)(=O)N[C@H]2COC(=O)[C@H](C)COC(=O)[C@H](C)NC(=O)C/C=C\[C@H]2C)cc1	2%[12.9 µM]	·	·	·	·
CC1CCCN(C(=O)CSc2nnc(-c3c[nH]c4ccccc34)o2)C1 (centres undefined)	4%	9%	72	-15%	35*
CC(C)=CCC/C(C)=C/CO/N=C1/[C@H]2O[C@@H]2[C@@H](O)[C@H]2[C@H]1CCn1c(=O)n(-c3ccccc3)c(=O)n12	3%[12.9 µM]	·	·	·	·
Cc1ccc(OCC(=O)N2CCN(Cc3ccc4c(c3)OCO4)CC2)cc1	?	-3%	-1	·	-1
CCCSc1nsc(NC(=O)CCC)n1	-3%	-10%	104*	·	37*
COc1cc(/C=N/NC(=O)c2cccc([N+](=O)[O-])c2)ccc1OCc1ccccc1	0%	2%	-16	18%	2
CCS(=O)(=O)n1nc(-c2ccccc2)cc1N	0%	4%	-3	?	-3
COC(=O)C(=Cc1ccc(OCc2ccc([N+](=O)[O-])cc2)c(OC)c1)C(=O)OC	-2%	-3%	42*	-1%	24*
Cc1ccc(C(=O)NC(=S)Nc2ccc(S(=O)(=O)N3CCN(C)CC3)cc2)cc1	-17%	4%	18	18%	26*
CCCNC(=O)OC[C@@H]1O[C@H](CCON=C(C)C)C=C[C@@H]1Oc1ccc(OC)cc1	0%[12.9 µM]	·	·	·	·
Cc1nc(N2CCN(c3ccccn3)CC2)c2c(C)c(C(=O)N3CCN(c4ccccc4F)CC3)sc2n1	·	-1%	-3	2%	-4
